# Laboratory results as given in PubChem BioAssay (NCI).
# About 83,000 compounds went through this panel and 20% of them were active in at least one assay; those are over-represented in the sample as a whole.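 Single-concentration screen, 48 h exposure, 96-well plates. Endpoint: percent growth. Below 10 = active.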 Unmarked numbers belong to inactive results. The source made the active and inactive calls.
# Legend:
# Assay in all cases: NCI-60 one-dose screen, 48 h (100 = growth as untreated, 0 = no growth, -100 = all killed)
# Conditions in all cases: 10 µM unless noted
# DU-145 prostate = test system: DU-145 prostate
# K-562 leukemia = test system: K-562 leukemia
# MALME-3M melanoma = test system: MALME-3M melanoma
# MDA-MB-231 breast = test system: MDA-MB-231 breast
# RXF 393 renal = test system: RXF 393 renal
# SF-268 CNS = test system: SF-268 CNS
# SF-295 CNS = test system: SF-295 CNS
# SF-539 CNS = test system: SF-539 CNS
# UACC-257 melanoma = test system: UACC-257 melanoma
# M14 melanoma = test system: M14 melanoma
Structure (SMILES),growth (DU-145 prostate),growth (K-562 leukemia),growth (MALME-3M melanoma),growth (MDA-MB-231 breast),growth (RXF 393 renal),growth (SF-268 CNS),growth (SF-295 CNS),growth (SF-539 CNS),growth (UACC-257 melanoma),growth (M14 melanoma)
Cc1sc2nc(NCCc3c[nH]c4ccc(Cl)cc34)[nH]c(=O)c2c1C,62.2%,22.3%,60.2%,31.1%,7.63% (active),15.5%,50.7%,40.1%,32.6%,26.5%
COc1ccc(/C=C(\C#N)n2nnc3cc(Cl)ccc32)cc1,-14.9% (active),8.41% (active),34.6%,-56.3% (active),-55.2% (active),27.6%,-20.9% (active),-60.5% (active),53%,-19.1% (active)
Cc1cc(N2CCN(CC(=O)Nc3ccc4c(ccn4C)c3)CC2)nc(N2CCCCCC2)n1,94.2%,65.6%,93.6%,101%,86.2%,102%,98.9%,110%,91.9%,98.7%
COc1ccc(OC)c(-c2nc(SCC(=O)c3ccc(C#N)cc3)[nH]c(=O)c2C#N)c1,99.6%,111%,97.8%,101%,105%,93.3%,99.5%,93.8%,99.9%,91.7%
c1ccc([P+](c2ccccc2)(c2ccccc2)c2ccc3c4ccc([P+](c5ccccc5)(c5ccccc5)c5ccccc5)c5cccc(c6cccc2c63)c54)cc1,19.5%,11.8%,-13% (active),9.37% (active),42.5%,24.4%,3.75% (active),-27.1% (active),15.2%,15.4%
CCCCNC(=O)Oc1ccc(/C(=C(/C)Cc2ccc(OC)cc2)c2ccc(OCCN(CC)CC)cc2)cc1,91.7%,3.84% (active),88.1%,88.8%,81.7%,86.2%,86.6%,77.8%,90.7%,52.1%
N#Cc1nc(-c2ccc(F)cc2)oc1S(=O)(=O)N1CCCCC1,99%,7.64% (active),42.8%,78.1%,55.4%,106%,104%,72.6%,91.2%,68.7%
c1cc2c(ccc3[nH]c(-c4ccc5[nH]ncc5c4)c4c(c32)CCCC4)n1,66%,2.93% (active),35.9%,78.4%,89.3%,62.3%,63.6%,62.9%,74.9%,61.9%
c1ccc(-c2oc(-c3ccccc3)c(CN3CCCCC3)c2CN2CCCCC2)cc1,57.7%,7.49% (active),-12.5% (active),29.6%,2.14% (active),57.9%,37.3%,46.7%,15.8%,1.67% (active)
CCOC(=O)c1nn(-c2ccc(S(N)(=O)=O)cc2)c2nc(C)cc(=O)n12,108%,102%,106%,102%,104%,103%,103%,97.8%,112%,104%
COc1ccccc1NC(=O)N=Nc1c(O)[nH]c2ccccc12,102%,91.2%,95.8%,82.7%,100%,99.1%,94.1%,98.3%,89%,95.1%
CC1OC(n2c3ccccc3c3c4c(c5c6ccccc6[nH]c5c32)C(=O)N(CCN2CCCC2)C4=O)CC(O)C1O (stereo not given),30.2%,3.65% (active),72.3%,74.7%,30.7%,37%,26.6%,39.4%,84.5%,38.6%
Cc1ccc(C(=O)c2ccc(CC(=O)N/N=C/c3ccccc3O)n2C)cc1,89.6%,84.2%,91.4%,82.6%,89.6%,70.9%,97.7%,89.1%,95.3%,82.9%
N#CC1=C(N)Oc2c(ccc3ccccc23)C1c1ccccc1 (stereo not given),13.4%,9.05% (active),46.5%,28.3%,68.5%,19.2%,8.94% (active),-3.42% (active),37.5%,3.13% (active)
COc1cc2c(c(OC)c1OC)CCC(c1cccc(NC(=O)c3ccc(Br)cc3)c1)O2 (stereo not given),87.9%,49.7%,80.4%,82.6%,89%,78.6%,66.9%,97.3%,69.6%,81.3%
COc1ccc(C(=O)N2c3ccccc3Sc3ccccc32)c(OC)c1,9.99% (active),10.5%,66.9%,38.4%,-0.69% (active),36.6%,11.6%,-18.8% (active),77%,-9.55% (active)
CCOC(=O)C(=O)C(C(=O)OCC)c1ccccc1 (stereo not given),120%,86.7%,93.2%,94.1%,113%,103%,139%,118%,123%,100%
COC1=CC(c2ccc[nH]2)=N/C1=C\c1[nH]c(C)c(C(=O)OC(C)C)c1C,10.5%,2.07% (active),-74.3% (active),-67% (active),-17.7% (active),6.34% (active),-76% (active),-58.6% (active),-37.7% (active),-67.5% (active)
O=c1[nH]c(Cc2nc3ccccc3s2)nc2cc(Br)ccc12,70.5%,23.2%,90.7%,65.6%,104%,61%,76.5%,90.3%,72.2%,35.2%
Cc1nc2sc(C(=O)Nc3ccc(Br)cc3)c(N)c2cc1C(O)c1ccccc1 (stereo not given),81.7%,12.1%,63.9%,57.9%,86.6%,75.8%,69.5%,66.7%,61.8%,38.9%
Cc1nc2sc(C(=O)Nc3cccc4ccccc34)c(N)c2cc1C(O)c1ccccc1 (stereo not given),5.38% (active),4.79% (active),46.9%,17.1%,36.2%,23.5%,10.2%,-7.12% (active),51.6%,7.59% (active)
CCC(C(=O)[C@@H](C)[C@@H](O)[C@H](C)[C@@H]1O[C@@H]([C@@H](CC)C(=O)ONC(=O)c2ccccc2)CC[C@@H]1C)[C@H]1O[C@]2(C=CC(=O)[C@]3(CC[C@@](C)([C@H]4CC[C@](O)(CC)[C@H](C)O4)O3)O2)[C@H](C)C[C@@H]1C (stereo not given in full),-13% (active),-6.87% (active),-24.7% (active),-53.2% (active),-6.41% (active),28.4%,1.07% (active),-62.8% (active),32%,21.1%
O=C(Nc1ccc(Oc2cccc(Cl)c2)c(Cl)c1)c1cnccn1,22.7%,13.2%,53.4%,31.7%,-4.58% (active),54.3%,41.2%,-35.2% (active),72.4%,19.8%
COc1c(C(=O)Nc2ccc(C)c(Br)c2)ccc2ccccc12,96.8%,41.9%,84.4%,104%,81.1%,96.5%,90.6%,92.2%,98.3%,81.1%
C#CCOC(=O)/C=C/c1cn(-c2ccccc2)nc1-c1ccc(OC)cc1,95.1%,16.8%,107%,57.1%,73.7%,87.9%,94.1%,89.4%,87.5%,98.8%
COc1ccc(NC2=C(I)C(=O)c3ncccc3C2=O)cc1,-84.2% (active),2.18% (active),-98.2% (active),-11.8% (active),33%,14.7%,8.7% (active),-30% (active),15.9%,-65.7% (active)
Cc1ccc(C2=Nc3c(N)ncnc3NC(c3cccc(Nc4ccnc5cc(C(F)(F)F)ccc45)c3)C2)cc1 (stereo not given),64.9%,5.65% (active),35.3%,29.6%,0.783% (active),40.1%,25%,56.1%,51.7%,16%
